Source: PubChem (National Center for Advancing Translational Sciences (NCATS))
Giardia FBPA inh = qHTS Assay for Inhibitors of Fructose-1,6-bisphosphate Aldolase from Giardia Lamblia. purified Giardia FBPA. Potency, µM (top dose mostly 59.6 µM), for inactives: at the highest dose activity, negative = inhibition, hits mostly inhibitors. 290,000 tested, 0.71% active; further: potency means the concentration at half of the fitted maximal effect; on the % scale 0 is the no-effect control and ±100 the full control effect; nearly all actives have a fitted effect of over 55% in size
Target sequence (A8B2U2 whole entry, looked up): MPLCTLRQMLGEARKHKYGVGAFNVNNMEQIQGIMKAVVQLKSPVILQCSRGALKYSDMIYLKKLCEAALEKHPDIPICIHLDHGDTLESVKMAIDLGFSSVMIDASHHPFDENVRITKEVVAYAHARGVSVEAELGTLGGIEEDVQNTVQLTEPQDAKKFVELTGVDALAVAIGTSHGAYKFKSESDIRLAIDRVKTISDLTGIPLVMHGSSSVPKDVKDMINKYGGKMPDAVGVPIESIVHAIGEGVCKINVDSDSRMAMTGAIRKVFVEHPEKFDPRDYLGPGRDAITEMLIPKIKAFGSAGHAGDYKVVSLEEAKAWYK
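40 nM FBPA preincubated 10 min at RT with compound (up to 57.5 uM final), then substrate plus GAPDH/TPI/NAD/arsenate coupling and diaphorase/resazurin added. Fluorescence read after 20 min at RT, 525/598 nm.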
Cycloheximide cs = Cycloheximide Counterscreen for Small Molecule Inhibitors of Shiga Toxin. cell reporter, cycloheximide protein synthesis inhibition counterscreen. max response, %. 300,000 tested, 12% active. AID 2314, 2010; in the data active means max response mostly above about 13%, no sharp cut-off; inactive means mostly below about 14%; further: read at 38.3 µM for the half of the compounds with a filed dose; 0% is about no effect
RE007 growth inh = qHTS Assay for Inhibitors of the HIV-1 protein Vpr | S. pombe RE007 Vpr strain, BacTiter-Glo ATP luminescence, 24 h | Potency, µM (doses to about 92.2 µM), for inactives: at the highest dose activity change, negative = less growth, usual class: inhibitors | 360,000 tested, 0.21% active | AID 651644, 2012; active means well fitted falling curve with a large enough effect; inconclusive means small, poorly fitted or top-dose-only effect; inactive means no such curve, though single readings can be large or run the other way; further: potency means the concentration at half of the fitted maximal effect; on the % scale 0 is the no-effect control and ±100 the full control effect; nearly all actives have a fitted effect of over 50% in size
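Fission yeast strain RE007, carrying one chromosomally integrated HIV-1 vpr copy, was seeded at OD 0.01 in PMG+AL medium with 23 nL pinned compound. After 24 h at 30 °C and 99% humidity, viability was read by BacTiter-Glo luminescence.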
TbPYK inhibitor = qHTS of Trypanosoma Brucei Inhibitors | pyruvate kinase (Trypanosoma brucei), Q57TT1 | TbPYK enzyme, Kinase-Glo Plus ATP luminescence, 45 min | Potency, µM (series often up to 76.8 µM), inactives show at the top dose activity, negative = inhibition, hits mostly inhibitors | 410,000 tested, 0.12% active | AID 624173, 2012; further: potency means the concentration at half of the fitted maximal effect; on the % scale 0 is the no-effect control and ±100 the full control effect; nearly all actives have a fitted effect of over 50% in size
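Quantitative HTS: titrated library compounds versus trypanosomal pyruvate kinase in TEA buffer (pH 7.2) containing KCl, MgCl2, BSA and Tween-20. Reactions were initiated with ADP, 130 uM final. Kinase-Glo Plus luminescence was read after 45 min at RT.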
Shiga inhibitor = A qHTS for Small Molecule Inhibitors of Shiga Toxin; Vero cells, Shiga toxin protein synthesis inhibition reporter; inhibition, % at 38.7 µM; 290,000 tested, 9.2% active; AID 2315, 2010; in the data active means inhibition mostly above about 28%, no sharp cut-off; inactive means mostly below about 43%; further: 0% is about no effect
LmPK inhibitor = qHTS Assay for Inhibitors of Leishmania Mexicana Pyruvate Kinase (LmPK). purified LmPK, Kinase-Glo ATP luminescence, 1 h. Potency, µM (doses to about 57.5 µM), for inactives: at the top dose activity change, negative = inhibition, most hits filed as inhibitors. 290,000 tested, 0.37% active. AID 1721, 2009; further: potency means the concentration at half of the fitted maximal effect; on the % scale 0 is the no-effect control and ±100 the full control effect
Target sequence (Q27686 whole entry, looked up): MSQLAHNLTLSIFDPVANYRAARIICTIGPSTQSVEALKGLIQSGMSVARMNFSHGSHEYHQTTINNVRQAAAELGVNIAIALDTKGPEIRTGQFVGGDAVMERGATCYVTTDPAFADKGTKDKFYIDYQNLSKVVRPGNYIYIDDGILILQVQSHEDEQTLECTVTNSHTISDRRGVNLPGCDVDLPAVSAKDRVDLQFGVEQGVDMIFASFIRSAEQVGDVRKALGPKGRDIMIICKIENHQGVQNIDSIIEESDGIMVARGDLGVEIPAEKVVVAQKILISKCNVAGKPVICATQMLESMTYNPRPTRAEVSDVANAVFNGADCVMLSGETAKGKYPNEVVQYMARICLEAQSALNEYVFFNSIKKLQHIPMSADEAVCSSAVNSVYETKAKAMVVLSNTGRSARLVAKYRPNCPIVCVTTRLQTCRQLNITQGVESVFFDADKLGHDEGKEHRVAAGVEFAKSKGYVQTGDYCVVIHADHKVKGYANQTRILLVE
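ATP generated from ADP (0.1 mM) and PEP (0.5 mM) by 0.1 nM LmPK over 1 h at room temperature (pH 7.2 imidazole buffer) was detected by coupled luciferase luminescence. Values were normalized to uninhibited and no-enzyme wells.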
* = called active by the depositor; ? = inconclusive; · = no result shown; [ ] = dose if it differs, or a comment. Only a selection was taken, and hits are over-represented in it overall. Unless noted, the call rests on the fitted dose curve; in most records, active means well fitted curve in the direction sought with a large enough effect; inconclusive means small, poorly fitted or top-dose-only effect, or another doubt; inactive means no such curve, though single readings can be large; an effect the other way counts as inactive or inconclusive.

SMILES | Giardia FBPA inh | Cycloheximide cs | RE007 growth inh | TbPYK inhibitor | Shiga inhibitor | LmPK inhibitor
Cc1cc(C)cc(NC(=O)Nc2cnccn2)c1 | · | -5.8 | -8.4% | 6.1% | 30.7 | -11.1%
COc1ccc2c(c1)c(/C=N/Nc1ccc(C(=O)O)cc1)c(C)n2C | -18.8% | 43.5* | -8.3% | -11.1% | 70.2* | -2.6%
Cc1ccccc1-c1nc(CS(=O)(=O)CC(=O)Nc2c(C)cccc2C)c(C)o1 | · | · | · | 4.3% | · | ·
C/C(=N\OCc1ccc(C#N)cc1)c1ccc(S(=O)(=O)N(C)C)cc1 | 10.2% | 48.4* | 8.4% | 8.2% | 80.4* | 1.5%
COC(=O)N1C(=O)[C@](Cc2ccccc2)(c2ccccc2)N1C(=O)OC | 4.3% | 21.0* | 1.6% | -0.7% | 5.2 | -7.8%
O=C(CCNS(=O)(=O)c1cccs1)N1CCc2ccccc2C1 | -5.8% | 28.7* | 3.0% | -7.5% | 86.3* | -0.3%
COc1ccccc1NC(=O)c1ccccc1NC(=O)c1cccs1 | -6.9% | 0.6 | 1.4% | -4.0% | 22.1 | 0.6%
Cc1ccnc(NC(=O)c2cccc([N+](=O)[O-])c2C)c1 | 0.6% | 15.6 | -15.4% | -6.9% | 50.6 | 0.5%
Cc1cc(C(=O)Nc2ccc([N+](=O)[O-])cn2)cs1 | 5.2% | 40.9* | -20.2% | -10.0% | 141.0* | -5.1%
C=CCN1C(=O)/C(=C\c2ccc(N3CCOCC3)o2)C(=O)NC1=S | -16.4% | 3.8 | · | ? | -5.7 | 0.4%
CCOc1cc(CNc2ccc3c(c2)OCCO3)cc(Br)c1OC | -10.7% | 10.8 | -26.3% | -10.0% | 5.8 | 2.0%
CCN(c1cc(C)cc(C)c1)S(=O)(=O)c1nnc(NC(=O)c2cccc(F)c2)s1 | · | · | · | -3.8% | · | ·
O=C(Cc1noc2ccccc12)NNC(=S)Nc1ccccc1 | -6.5% | -2.5 | 5.7% | -8.6% | -7.3 | 6.9%
O=C(c1cnc(N2CCCCC2)c2ccccc12)N1CCN(c2ccc(F)cc2)CC1 | · | · | · | -2.0% | · | ·
O=C1c2ccccc2-c2ccc(C(=O)N3CCCCC3)cc21 | -5.8% | 31.0* | 5.1% | 2.5% | 153.4 | -5.5%
O=[N+]([O-])C(=C1Nc2ccccc2N1)C(Cl)=C(Cl)Cl | ? | 16.5* | 2.8% | -3.4% | 24.5 | 6.0%
COc1ccc(CCNC(=O)Cn2ncc3c(C)n(Cc4ccccc4F)c(C)c3c2=O)cc1OC | · | · | · | -0.6% | · | ·
CCCOc1cccc(-c2cc(C(=O)NNC(=S)NCC)c3ccccc3n2)c1 | -13.1% | 25.0* | -9.3% | -4.8% | 87.3* | 5.6%
COc1ncc2ncc(=O)n(C3CC3)c2n1 | -1.0% | · | · | · | · | ·
O=c1oc(-c2cccc(Cl)c2)nc2c1cnn2-c1ccccc1 | 9.0% | -3.1 | 2.9% | -2.8% | -10.5 | 3.8%
COc1ccc(N=Nc2ccc(CO)cc2)cc1 | · | · | 18.3% | 1.5% | · | ·
COc1ccccc1CNC(=O)c1cc2c(=O)oc3ccc(C)cc3c2s1 | · | · | · | -1.6% | · | ·
Cc1ccnc(NC(=O)c2cccc3ccccc23)c1 | · | 49.2* | -27.9% | -1.2% | 76.7* | -5.8%
CCOC(=O)/C(C#N)=C/C1=C(N2CCOCC2)CC(C)(C)OC1 | 1.3% | 0.9 | 8.4% | 0.3% | -5.6 | -4.1%
COCCN(C(=S)Nc1cccc(OC)c1)C(C)c1cccs1 (configuration not stated) | -12.6% | 15.3* | 2.5% | -4.6% | 8.8 | 0.7%
SMILES | Giardia FBPA inh | Cycloheximide cs | RE007 growth inh | TbPYK inhibitor | Shiga inhibitor | LmPK inhibitor
O=C(O)CC(NNC(=O)c1ccccc1)C(=O)Nc1cccc([N+](=O)[O-])c1 (configuration not stated) | -12.8% | 23.4* | -5.3% | 3.9% | 72.1* | 6.0%
COC(=O)c1ccccc1OC(=O)c1cc2ccccc2oc1=O | -4.4% | 28.8* | 12.6% | -1.2% | 51.9* | -7.7%
O=[N+]([O-])c1ccc(-c2cnc(SC(c3ccccc3)c3ccccc3)[nH]2)cc1 | 0.2% | -2.0 | 9.2% | 0.8% | -8.9 | -0.5%
CCN(CC)c1ccc(C(=S)NC2CCCCC2)cc1 | 1.4% | 24.4* | -15.4% | -11.9% | 76.2* | 0.1%
COC(=O)CN1C(=O)N/C(=C/c2ccc(C)o2)C1=O | ? | -1.9 | -6.5% | -9.0% | 3.8 | 13.8%
CC/C(=N\NC(=O)c1ccc(Br)cc1)c1ccccc1 | 6.0% | 20.1 | 2.9% | 1.3% | 14.8 | 3.1%
O=C(NCc1cccnc1)C12CC3CC(CC(Cl)(C3)C1)C2 | · | 16.5 | -3.3% | 9.1% | 16.0* | -5.7%
COCCSc1nnc(NC(=O)C2CCCO2)s1 (configuration not stated) | -2.3% | 23.7* | -16.8% | -0.9% | 91.4* | -10.2%
COc1cccc(C(=O)NCC(=O)N/N=C/c2ccc3c(c2)OCO3)c1 | 1.3% | 43.6* | -5.0% | -2.1% | 82.8* | -1.7%
Cc1ccccc1OC(=O)n1c(=S)oc2cc(Cl)ccc21 | 3.6% | 15.6* | ? | ? | 43.0 | 5.8%
COc1ccc(/C=N/Nc2nc3ccccc3c(=O)n2-c2ccccc2)cc1OC | -14.0% | 20.6* | ? | -7.7% | 23.8 | -13.9%
Cc1ccc(SCc2nc(-c3cccnc3)no2)cc1 | -14.6% | 21.3* | -13.6% | 0.9% | 53.2* | 3.4%
CCOc1ccccc1N(CC(=O)N1CCc2ccccc2C1)S(=O)(=O)c1ccccc1 | · | · | · | -16.4% | · | ·
Cc1nn(-c2ccc(N3CCCC3)nn2)c(C)c1CCC(=O)N1CCN(c2ccccc2)CC1 | · | · | · | -0.5% | · | ·
NCC1O[C@@H](OC2C(N)CC(N)C(O)C2O[C@@H]2OC(CO)C(O)C2O)C(N)C(O)C1O (some centres not stated) | 2.5% | · | · | · | · | ·
CCCCc1ccc(NC(=O)C(C)CC)cc1 (configuration not stated) | ? | 48.3* | 6.0% | 0.9% | 50.5* | ?
COc1ccc2c(c1)C(=O)[C@@H](O)[C@H](c1ccc(OC)c(Br)c1)O2 | 0.7% | 17.9* | -8.6% | -1.5% | 42.8* | 4.4%
COC(=O)c1ccc(/C=N/NC(=O)C(=O)NCc2ccccc2)cc1 | 1.5% | 8.0 | 3.7% | -0.1% | 8.8 | 4.7%
O=C(Cn1ncc2c1-c1ccccc1OC2)N(Cc1ccco1)C1CCCCC1 | 6.0% | -2.9 | 0.1% | -4.5% | -9.3 | -1.2%
CC(NC(=O)c1ccc(F)cc1Cl)C1CC2CCC1C2 (configuration not stated) | 16.0% | 5.9 | 25.8% | -0.1% | 36.3 | -2.3%
